Results filed as inconclusive are left out. Where a call stands in place of a potency, no number is given. Unmarked numbers belong to inactive results. Calls of active or inactive are those of the source. Calls come from the whole dose curve; tested in HEK293 reporter line. Bridge positions count the residues as written; N and C are the ends. Square brackets hold non-standard residues; d marks the D form. Peptide text beside a SMILES is read from it. hArg = N=C(N)NCCCC[C@H](N)C(=O)O; Mpa = O=C(O)CCS

The nature of one assay: qHTS for Inhibitors of the Functional Ribonucleoprotein Complex (vRNP) of Lassa (LASV) Arenavirus: LASV Primary Screen - GLuc reporter signal (AID 1347082). Note: nearly all actives have a fitted effect of over 60% in size. The settings on record: LASV minigenome vRNP, Gaussia luciferase reporter; series mostly up to 57.5 µM. A general note: Quantitative high-throughput screening tests each substance at several concentrations.
Consider `CCCCCCc1ccc(O)cc1O`, for which the Potency entry was “inactive”.
On the same count and under the same terms, the result for `CCCCCCCCCCOCC(O)CN` (stereo not drawn) reads “inactive”.
Turning to `CNC(=O)CN(CCN(CCN(CC(=O)[O-])CC(=O)NC)CC(=O)[O-])CC(=O)[O-].O.[Gd+3]`, the Potency entry is “inactive”.
The same measure, in the same setting: the value for `Fc1ccc(C(c2ccc(F)cc2)N2CCN(C/C=C/c3ccccc3)CC2)cc1` was “inactive”; that for `O=C1CC2(CCCC2)CC(=O)N1CCCCN1CCN(c2ncccn2)CC1` was “inactive”; that for `CC(C)C(=O)OCc1cccc(OC(=O)[C@@H]2N3C(=O)[C@@H](NC(=O)Cc4ccccc4)[C@H]3SC2(C)C)c1` was “inactive”.
`NS(=O)(=O)c1cc2c(cc1Cl)NCNS2(=O)=O`: the Potency entry is “inactive”.
Same read-out and setting: the result for `NC(=O)[C@@H]1CSSCCC(=O)N[C@@H](CCCCN=C(N)N)C(=O)NCC(=O)N[C@@H](CC(=O)O)C(=O)N[C@@H](Cc2c[nH]c3ccccc23)C(=O)N2CCC[C@H]2C(=O)N1` ([Mpa][hArg]GDWPC-NH2; disulfide 1-7) reads “inactive”; that for `CCn1cc(C(=O)O)c(=O)c2cc(F)c(N3CCN(C)CC3)cc21`, “inactive”.
The same measure, in the same setting: the value for `Cc1cccc(OCC(O)CNC(C)(C)C)c1C` (stereo not drawn) was “inactive”; that for `O=C(CCCCC(=O)Nc1c(I)cc(I)c(C(=O)O)c1I)Nc1c(I)cc(I)c(C(=O)O)c1I` was “inactive”.
Consider `CCC(=O)Oc1ccc2c(c1)CC[C@@H]1[C@@H]2CC[C@@]2(C)[C@H]1C[C@@H](OC(=O)CC)[C@@H]2OC(=O)CC`, for which the Potency entry was “inactive”.
Consider `CC(=O)OC[C@H]1O[C@@](COC(C)=O)(O[C@H]2O[C@H](COC(C)=O)[C@@H](OC(C)=O)[C@H](OC(C)=O)[C@H]2OC(C)=O)[C@@H](OC(C)=O)[C@@H]1OC(C)=O`, for which the Potency result is “inactive”.
Turning to `CC[N+](CC)(CC(=O)Nc1c(C)cccc1C)Cc1ccccc1`, the Potency entry is “inactive”.
On to `c1ccc(C(O[C@H]2CCCN(CCc3ccc4c(c3)OCO4)C2)c2ccccc2)cc1`, for which the Potency result is “inactive”.
The same measure, in the same setting: the value for `OCCN1CCN(CCCN2c3ccccc3C=Cc3ccccc32)CC1` was “inactive”.
`O=c1[nH]c(=O)c2[nH]c(=O)[nH]c2[nH]1`: the activity change, negative = inhibition was -5.36% [at 11.5 µM].
For the compound `Cc1ccc(N(CC2=NCCN2)c2cccc(O)c2)cc1`, the Potency result is “inactive”.
`Cc1cccc(N(C)C(=S)Oc2ccc3c(c2)C2CCC3C2)c1` (stereo not drawn): the Potency result is “inactive”.
As to `C[C@H]1NCc2cc(-c3ccc4c(=O)c(C(=O)O)cn(C5CC5)c4c3OC(F)F)ccc21`, the Potency result is “inactive”.
Still for that read-out and setting: the result for `CCN(CC)C(=O)C1CN2CCc3cc(OC)c(OC)cc3C2CC1OC(C)=O` (stereo not drawn) reads “inactive”; that for `CC1(C)[C@@H](OC(=O)CCC(=O)O)CC[C@]2(C)[C@H]3C(=O)C=C4[C@@H]5C[C@@](C)(C(=O)O)CC[C@]5(C)CC[C@@]4(C)[C@]3(C)CC[C@@H]12`, “inactive”; that for `COC(=O)C1=C(C)NC(C)=C(C(=O)OC)C1c1ccccc1[N+](=O)[O-]`, “inactive”.
Turning to `Cc1c(C)c2c(c(C)c1OC(=O)CCC(=O)OCCO)CC[C@@](C)(CCC[C@H](C)CCC[C@H](C)CCCC(C)C)O2`, the Potency result is “inactive”.
Consider `CN(C)CCCN1c2ccccc2Sc2ccccc21`, for which the Potency result was “inactive”.
`COc1cc2c(cc1OC)C(C(C(=O)N(CCc1ccc(OC)c(OC)c1OC)CCc1ccc(OC)c(OC)c1OC)c1ccccc1)=NCC2` (stereo not drawn): the Potency entry was “inactive”.
Take `Nc1c(NC/C=C\COc2cc(CN3CCCCC3)ccn2)c(=O)c1=O`: the Potency result was “inactive”.
In the case of `CCc1cccc(N(C)C(N)=Nc2cccc3ccccc23)c1`, the Potency entry is “inactive”.
On to `O=C(O)COC(=O)Cc1ccccc1Nc1c(Cl)cccc1Cl`, for which the Potency entry is “inactive”.
For `N[C@@H](Cc1ccc(O)cc1)C(=O)O`, the activity change, negative = inhibition was 4.89% [at 11.5 µM].
Consider `CC(C)Cn1cnc2c1c(=O)n(C)c(=O)n2C`, for which the Potency result was “inactive”.
`CCn1ccnc1CC1COc2ccccc2O1` (stereo not drawn): the Potency result is “inactive”.
As to `Cc1c(-c2ccccc2)oc2c(C(=O)OCCN3CCCCC3)cccc2c1=O`, the Potency entry was “inactive”.
On to `CC(=O)O[C@H]1CC[C@@]2(C)C(=CC[C@@H]3[C@@H]2CC[C@]2(C)C(C(C)=O)=CC[C@@H]32)C1`, for which the Potency result was “inactive”.
Consider `Cc1cc(N)c2cc(NC(=O)Nc3ccc4nc(C)cc(N)c4c3)ccc2n1`, for which the Potency entry is “inactive”.
For the compound `COc1ccc(CN(CCN(C)C)c2ccccn2)cc1`, the Potency entry is “inactive”.
On to `CCCCOc1ccc(OCCCN2CCOCC2)cc1`, for which the Potency entry was “inactive”.
For `O=C(O)CCc1nc(-c2ccccc2)c(-c2ccccc2)o1`, the Potency result was “inactive”.
`Oc1cccc2[nH]ccc12`: the Potency result is “inactive”.

A short description of another assay: qHTS for Inhibitors of the Functional Ribonucleoprotein Complex (vRNP) of Lassa (LASV) Arenavirus: Viability assay - alamar blue signal for LASV Primary Screen (AID 1347083). Note: nearly all actives have a fitted effect of over 80% in size. The settings on record: cell viability, alamar blue fluorescence (LASV minigenome counter-screen); series mostly up to 57.5 µM.
In the case of `CCCCCCc1ccc(O)cc1O`, the Potency result was “inactive”.
On the same count and under the same terms, the value for `CCCCCCCCCCOCC(O)CN` (stereo not drawn) was “inactive”; that for `CNC(=O)CN(CCN(CCN(CC(=O)[O-])CC(=O)NC)CC(=O)[O-])CC(=O)[O-].O.[Gd+3]` was “inactive”.
For the compound `Fc1ccc(C(c2ccc(F)cc2)N2CCN(C/C=C/c3ccccc3)CC2)cc1`, the Potency result is “inactive”.
Consider `O=C1CC2(CCCC2)CC(=O)N1CCCCN1CCN(c2ncccn2)CC1`, for which the Potency result is “inactive”.
Consider `CC(C)C(=O)OCc1cccc(OC(=O)[C@@H]2N3C(=O)[C@@H](NC(=O)Cc4ccccc4)[C@H]3SC2(C)C)c1`, for which the Potency entry was “inactive”.
Take `NS(=O)(=O)c1cc2c(cc1Cl)NCNS2(=O)=O`: the Potency entry was “inactive”.
Same read-out and setting: the result for `NC(=O)[C@@H]1CSSCCC(=O)N[C@@H](CCCCN=C(N)N)C(=O)NCC(=O)N[C@@H](CC(=O)O)C(=O)N[C@@H](Cc2c[nH]c3ccccc23)C(=O)N2CCC[C@H]2C(=O)N1` ([Mpa][hArg]GDWPC-NH2; disulfide 1-7) reads “inactive”.
With `CCn1cc(C(=O)O)c(=O)c2cc(F)c(N3CCN(C)CC3)cc21`, the Potency entry is “inactive”.
In the case of `Cc1cccc(OCC(O)CNC(C)(C)C)c1C` (stereo not drawn), the Potency entry is “inactive”.
As to `O=C(CCCCC(=O)Nc1c(I)cc(I)c(C(=O)O)c1I)Nc1c(I)cc(I)c(C(=O)O)c1I`, the Potency entry was “inactive”.
Still for that read-out and setting: the result for `CCC(=O)Oc1ccc2c(c1)CC[C@@H]1[C@@H]2CC[C@@]2(C)[C@H]1C[C@@H](OC(=O)CC)[C@@H]2OC(=O)CC` reads “inactive”; that for `CC(=O)OC[C@H]1O[C@@](COC(C)=O)(O[C@H]2O[C@H](COC(C)=O)[C@@H](OC(C)=O)[C@H](OC(C)=O)[C@H]2OC(C)=O)[C@@H](OC(C)=O)[C@@H]1OC(C)=O`, “inactive”; that for `CC[N+](CC)(CC(=O)Nc1c(C)cccc1C)Cc1ccccc1`, “inactive”.
With `c1ccc(C(O[C@H]2CCCN(CCc3ccc4c(c3)OCO4)C2)c2ccccc2)cc1`, the Potency result was “inactive”.
As for `OCCN1CCN(CCCN2c3ccccc3C=Cc3ccccc32)CC1`, the Potency result is “inactive”.
On to `O=c1[nH]c(=O)c2[nH]c(=O)[nH]c2[nH]1`, for which the activity change, negative = reduced viability was 13.2% [at 11.5 µM].
For `Cc1ccc(N(CC2=NCCN2)c2cccc(O)c2)cc1`, the Potency entry was “inactive”.
As for `Cc1cccc(N(C)C(=S)Oc2ccc3c(c2)C2CCC3C2)c1` (stereo not drawn), the Potency result is “inactive”.
Consider `C[C@H]1NCc2cc(-c3ccc4c(=O)c(C(=O)O)cn(C5CC5)c4c3OC(F)F)ccc21`, for which the Potency result was “inactive”.
Regarding `CCN(CC)C(=O)C1CN2CCc3cc(OC)c(OC)cc3C2CC1OC(C)=O` (stereo not drawn), the Potency result is “inactive”.
On the same count and under the same terms, the value for `CC1(C)[C@@H](OC(=O)CCC(=O)O)CC[C@]2(C)[C@H]3C(=O)C=C4[C@@H]5C[C@@](C)(C(=O)O)CC[C@]5(C)CC[C@@]4(C)[C@]3(C)CC[C@@H]12` was “inactive”; that for `COC(=O)C1=C(C)NC(C)=C(C(=O)OC)C1c1ccccc1[N+](=O)[O-]` was “inactive”; that for `Cc1c(C)c2c(c(C)c1OC(=O)CCC(=O)OCCO)CC[C@@](C)(CCC[C@H](C)CCC[C@H](C)CCCC(C)C)O2` was “inactive”.
Take `CN(C)CCCN1c2ccccc2Sc2ccccc21`: the Potency result was “inactive”.
Turning to `COc1cc2c(cc1OC)C(C(C(=O)N(CCc1ccc(OC)c(OC)c1OC)CCc1ccc(OC)c(OC)c1OC)c1ccccc1)=NCC2` (stereo not drawn), the Potency result is “inactive”.
The same measure, in the same setting: the result for `Nc1c(NC/C=C\COc2cc(CN3CCCCC3)ccn2)c(=O)c1=O` reads “inactive”; that for `CCc1cccc(N(C)C(N)=Nc2cccc3ccccc23)c1`, “inactive”.
Same read-out and setting: the value for `O=C(O)COC(=O)Cc1ccccc1Nc1c(Cl)cccc1Cl` was “inactive”.
Regarding `N[C@@H](Cc1ccc(O)cc1)C(=O)O`, the activity change, negative = reduced viability is 15.7% [at 11.5 µM].
Take `CC(C)Cn1cnc2c1c(=O)n(C)c(=O)n2C`: the Potency entry is “inactive”.
For `CCn1ccnc1CC1COc2ccccc2O1` (stereo not drawn), the Potency result is “inactive”.
For `Cc1c(-c2ccccc2)oc2c(C(=O)OCCN3CCCCC3)cccc2c1=O`, the Potency result was “inactive”.
Same read-out and setting: the result for `CC(=O)O[C@H]1CC[C@@]2(C)C(=CC[C@@H]3[C@@H]2CC[C@]2(C)C(C(C)=O)=CC[C@@H]32)C1` reads “inactive”; that for `Cc1cc(N)c2cc(NC(=O)Nc3ccc4nc(C)cc(N)c4c3)ccc2n1`, “inactive”.
On the same count and under the same terms, the value for `COc1ccc(CN(CCN(C)C)c2ccccn2)cc1` was “inactive”.
With `CCCCOc1ccc(OCCCN2CCOCC2)cc1`, the Potency result is “inactive”.
Regarding `O=C(O)CCc1nc(-c2ccccc2)c(-c2ccccc2)o1`, the Potency entry was “inactive”.
Regarding `Oc1cccc2[nH]ccc12`, the Potency entry was “inactive”.

These data come from PubChem BioAssay (NCATS).
